Data on one sequence can be found in article PMC7862700, “An all-to-all approach to the identification of sequence-specific readers for epigenetic DNA modifications on cytosine”.

Common to all, as to assay: DAPPL (digital affinity profiling via proximity ligation, sequencing); 10 mM Tris-HCl pH 7.5, 50 mM NaCl, 1 mM DTT, 4% glycerol, room temperature, 30 min; GST-TFs on glutathione beads, 16-mer random dsDNA library, 0.1% formaldehyde crosslink after washing; high values mean tight binding
The target of experiment [1] is T1, FLI1 (Homo sapiens, UniProt Q01543 1-452).
T1 sequence: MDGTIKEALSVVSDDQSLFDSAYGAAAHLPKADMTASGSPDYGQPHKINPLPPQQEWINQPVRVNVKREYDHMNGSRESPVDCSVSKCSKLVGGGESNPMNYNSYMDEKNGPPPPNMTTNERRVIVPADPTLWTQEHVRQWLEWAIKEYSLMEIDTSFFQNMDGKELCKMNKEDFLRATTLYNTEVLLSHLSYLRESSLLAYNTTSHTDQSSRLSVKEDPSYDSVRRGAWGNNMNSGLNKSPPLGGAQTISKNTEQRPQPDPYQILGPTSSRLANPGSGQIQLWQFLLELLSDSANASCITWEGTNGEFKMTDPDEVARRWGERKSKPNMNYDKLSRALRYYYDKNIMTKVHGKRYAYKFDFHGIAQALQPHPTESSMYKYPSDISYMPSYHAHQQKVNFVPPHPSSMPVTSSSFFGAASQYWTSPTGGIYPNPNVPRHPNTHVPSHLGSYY
Conditions: protein: recombinant; tags: N-terminal GST; dsDNA, one strand shown. The essentials:
(§1)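 Pools were built from human transcription factors expressed in yeast as GST fusions, captured on glutathione beads and DNA-barcoded, along with a tag-only sample. Incubation with 200 nmole of a 16-mer random double-stranded DNA library lasted 30 min at room temperature in Tris/NaCl/DTT/glycerol buffer, and was followed by washing, 0.1% formaldehyde crosslinking, proximity ligation, PCR amplification and Illumina NextSeq500 sequencing. Binding signal is the quotient of each hexamer's read frequency for a factor and its frequency for the tag-only sample.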

In experiment [2] the target is T2, ELK1 (Homo sapiens, UniProt P19419 1-428).
T2 sequence: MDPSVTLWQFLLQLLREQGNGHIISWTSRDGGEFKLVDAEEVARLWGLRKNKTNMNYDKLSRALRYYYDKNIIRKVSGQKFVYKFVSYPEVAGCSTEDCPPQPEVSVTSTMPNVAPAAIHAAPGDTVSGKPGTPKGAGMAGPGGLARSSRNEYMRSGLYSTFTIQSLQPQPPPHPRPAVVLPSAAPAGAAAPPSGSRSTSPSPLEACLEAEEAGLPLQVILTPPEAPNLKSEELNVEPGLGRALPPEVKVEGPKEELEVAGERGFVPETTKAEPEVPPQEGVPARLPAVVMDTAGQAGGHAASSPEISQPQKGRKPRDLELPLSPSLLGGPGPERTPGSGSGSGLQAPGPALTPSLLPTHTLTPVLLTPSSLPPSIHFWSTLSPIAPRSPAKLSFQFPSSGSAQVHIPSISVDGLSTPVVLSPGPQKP
To be noted: protein: recombinant; tags: N-terminal GST; dsDNA, one strand shown. The essentials: as §1

In experiment [3] the target is T3, GABPA (Homo sapiens, UniProt Q06546 1-454).
T3 sequence: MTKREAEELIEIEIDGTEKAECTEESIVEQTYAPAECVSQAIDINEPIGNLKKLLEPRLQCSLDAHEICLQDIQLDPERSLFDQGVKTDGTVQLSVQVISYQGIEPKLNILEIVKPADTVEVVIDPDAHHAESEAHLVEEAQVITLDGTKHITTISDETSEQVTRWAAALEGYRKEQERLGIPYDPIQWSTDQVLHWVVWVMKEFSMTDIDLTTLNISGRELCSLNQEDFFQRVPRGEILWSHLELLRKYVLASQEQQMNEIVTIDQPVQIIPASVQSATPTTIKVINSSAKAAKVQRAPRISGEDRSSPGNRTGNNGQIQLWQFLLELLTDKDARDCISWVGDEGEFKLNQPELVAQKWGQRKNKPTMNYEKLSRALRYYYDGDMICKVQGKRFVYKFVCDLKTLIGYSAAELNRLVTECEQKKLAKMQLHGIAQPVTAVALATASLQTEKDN
Conditions: protein: recombinant; tags: N-terminal GST; dsDNA, one strand shown. The essentials:
as §1

The target of experiment [4] is T4, ERG (Homo sapiens, UniProt P11308 1-479).
T4 sequence: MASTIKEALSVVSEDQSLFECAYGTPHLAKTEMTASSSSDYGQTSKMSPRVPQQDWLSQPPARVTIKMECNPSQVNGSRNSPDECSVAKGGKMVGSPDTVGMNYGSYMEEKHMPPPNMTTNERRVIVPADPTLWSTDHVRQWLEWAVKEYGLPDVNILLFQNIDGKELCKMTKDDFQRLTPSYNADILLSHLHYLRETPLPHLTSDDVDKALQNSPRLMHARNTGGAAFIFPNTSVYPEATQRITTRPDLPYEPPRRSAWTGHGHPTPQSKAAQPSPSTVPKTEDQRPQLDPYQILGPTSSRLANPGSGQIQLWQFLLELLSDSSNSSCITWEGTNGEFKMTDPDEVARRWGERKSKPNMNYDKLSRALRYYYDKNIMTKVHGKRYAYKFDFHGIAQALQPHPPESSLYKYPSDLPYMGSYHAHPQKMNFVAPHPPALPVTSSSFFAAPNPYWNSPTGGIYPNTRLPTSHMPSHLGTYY
Conditions: protein: recombinant; tags: N-terminal GST; dsDNA, one strand shown. The essentials: as §1

For experiment [5], the target named is ELF1 (Homo sapiens, UniProt P32519 1-619). Conditions: protein: recombinant; tags: N-terminal GST; dsDNA, one strand shown. The method, boiled down:
as §1

Experiment [6] addresses T5, EHF (Homo sapiens, UniProt Q9NZC4 1-300).
T5 sequence: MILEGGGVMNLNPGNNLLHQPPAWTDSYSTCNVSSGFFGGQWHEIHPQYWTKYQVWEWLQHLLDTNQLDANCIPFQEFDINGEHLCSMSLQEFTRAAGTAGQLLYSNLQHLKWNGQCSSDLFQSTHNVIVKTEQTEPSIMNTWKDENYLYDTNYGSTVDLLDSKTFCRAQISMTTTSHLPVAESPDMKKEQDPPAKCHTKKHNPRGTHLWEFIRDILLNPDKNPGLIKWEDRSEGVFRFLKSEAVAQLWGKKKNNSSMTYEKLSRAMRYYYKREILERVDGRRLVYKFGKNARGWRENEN
To be noted: protein: recombinant; tags: N-terminal GST; dsDNA, one strand shown. The essentials: as §1

The target of experiment [7] is SPI1 (Homo sapiens, UniProt P17947 1-270). Conditions: protein: recombinant; tags: N-terminal GST; dsDNA, one strand shown. The essentials:
as §1

Experiment [8] deals with SPIB (Homo sapiens, UniProt Q01892 1-262). To be noted: protein: recombinant; tags: N-terminal GST; dsDNA, one strand shown. The essentials: as §1
In experiment [9] the target is T6, ELK3 (Homo sapiens, UniProt P41970 1-407).
T6 sequence: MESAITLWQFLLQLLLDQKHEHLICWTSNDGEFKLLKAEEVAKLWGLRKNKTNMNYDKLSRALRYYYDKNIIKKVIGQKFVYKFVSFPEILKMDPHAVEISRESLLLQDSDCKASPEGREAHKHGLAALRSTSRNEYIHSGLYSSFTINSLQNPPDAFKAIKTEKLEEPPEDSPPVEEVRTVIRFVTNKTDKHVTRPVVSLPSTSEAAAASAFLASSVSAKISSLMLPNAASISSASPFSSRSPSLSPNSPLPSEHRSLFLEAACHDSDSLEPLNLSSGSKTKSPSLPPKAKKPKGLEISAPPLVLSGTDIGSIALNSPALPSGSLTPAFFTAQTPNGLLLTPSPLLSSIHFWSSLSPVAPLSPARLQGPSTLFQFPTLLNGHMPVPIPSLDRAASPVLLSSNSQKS
To be noted: protein: recombinant; tags: N-terminal GST; dsDNA, one strand shown. The method, boiled down: as §1

In experiment [10] the target is T7, FEV (Homo sapiens, UniProt Q99581 1-238).
T7 sequence: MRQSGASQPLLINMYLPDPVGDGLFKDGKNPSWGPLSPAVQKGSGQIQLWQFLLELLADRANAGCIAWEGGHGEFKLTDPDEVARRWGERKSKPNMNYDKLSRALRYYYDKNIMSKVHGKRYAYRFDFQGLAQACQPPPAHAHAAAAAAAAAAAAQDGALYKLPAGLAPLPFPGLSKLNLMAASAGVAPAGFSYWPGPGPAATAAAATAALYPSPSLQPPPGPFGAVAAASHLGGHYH
To be noted: protein: recombinant; tags: N-terminal GST; dsDNA, one strand shown. The method, boiled down: as §1

For experiment [11], the target named is ETV5 (Homo sapiens, UniProt P41161 1-510). To be noted: protein: recombinant; tags: N-terminal GST; dsDNA, one strand shown. The essentials:
as §1

Experiment [12] has as its target HSF1 (Homo sapiens, UniProt Q00613 1-529). To be noted: protein: recombinant; tags: N-terminal GST; chain copies: 3; dsDNA, one strand shown. The essentials: as §1
The target of experiment [13] is T8, SPIC (Homo sapiens, UniProt Q8N5J4 1-248).
T8 sequence: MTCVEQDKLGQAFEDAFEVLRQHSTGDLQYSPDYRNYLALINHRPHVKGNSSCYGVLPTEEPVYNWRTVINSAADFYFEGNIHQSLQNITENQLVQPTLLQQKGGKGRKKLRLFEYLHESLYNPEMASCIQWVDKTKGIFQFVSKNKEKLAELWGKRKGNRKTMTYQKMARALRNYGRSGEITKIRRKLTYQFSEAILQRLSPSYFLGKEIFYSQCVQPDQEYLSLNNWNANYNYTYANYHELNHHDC
To be noted: protein: recombinant; tags: N-terminal GST; dsDNA, one strand shown. The essentials: as §1

Experiment [14] has as its target ELF4 (Homo sapiens, UniProt Q99607 1-663). Conditions: protein: recombinant; tags: N-terminal GST; dsDNA, one strand shown. The essentials:
as §1

Experiment [15] deals with T9, ELK4 (Homo sapiens, UniProt P28324-2 1-405).
T9 sequence: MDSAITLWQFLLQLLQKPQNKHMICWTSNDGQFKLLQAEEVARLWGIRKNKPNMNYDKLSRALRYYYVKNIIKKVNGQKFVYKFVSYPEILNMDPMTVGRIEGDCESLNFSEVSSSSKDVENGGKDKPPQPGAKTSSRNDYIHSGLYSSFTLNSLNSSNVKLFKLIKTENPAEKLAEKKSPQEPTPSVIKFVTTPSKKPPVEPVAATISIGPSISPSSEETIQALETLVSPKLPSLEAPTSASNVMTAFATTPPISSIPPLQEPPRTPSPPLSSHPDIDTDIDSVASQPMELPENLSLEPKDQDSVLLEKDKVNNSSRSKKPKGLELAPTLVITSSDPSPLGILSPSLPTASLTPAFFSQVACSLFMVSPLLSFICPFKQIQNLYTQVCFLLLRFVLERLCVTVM
To be noted: protein: recombinant; tags: N-terminal GST; dsDNA, one strand shown. The essentials:
as §1

Experiment [16] deals with T10, ETV2 (Homo sapiens, UniProt O00321 1-342).
T10 sequence: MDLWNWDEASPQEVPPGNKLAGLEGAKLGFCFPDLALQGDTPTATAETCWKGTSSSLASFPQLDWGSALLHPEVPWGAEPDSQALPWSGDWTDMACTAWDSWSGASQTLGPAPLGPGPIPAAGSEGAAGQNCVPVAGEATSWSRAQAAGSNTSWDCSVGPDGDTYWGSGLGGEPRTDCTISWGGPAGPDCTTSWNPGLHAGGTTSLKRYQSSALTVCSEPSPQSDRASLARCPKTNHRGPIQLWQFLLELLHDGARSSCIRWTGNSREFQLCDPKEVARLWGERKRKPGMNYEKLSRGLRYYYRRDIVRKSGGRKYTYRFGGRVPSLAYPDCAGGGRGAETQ
Conditions: protein: recombinant; tags: N-terminal GST; dsDNA, one strand shown. The method, boiled down:
as §1

Experiment [17] addresses T11, ELF3 (Homo sapiens, UniProt P78545 1-371).
T11 sequence: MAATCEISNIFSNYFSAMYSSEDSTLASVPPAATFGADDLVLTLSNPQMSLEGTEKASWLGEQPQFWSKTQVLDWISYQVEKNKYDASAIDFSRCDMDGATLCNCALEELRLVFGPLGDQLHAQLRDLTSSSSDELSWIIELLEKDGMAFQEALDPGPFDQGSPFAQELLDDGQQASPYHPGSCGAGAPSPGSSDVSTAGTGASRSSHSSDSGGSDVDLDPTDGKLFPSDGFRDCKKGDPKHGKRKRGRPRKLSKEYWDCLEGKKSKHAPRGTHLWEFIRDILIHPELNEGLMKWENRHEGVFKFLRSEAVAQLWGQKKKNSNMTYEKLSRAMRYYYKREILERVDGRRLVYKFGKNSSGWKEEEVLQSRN
To be noted: protein: recombinant; tags: N-terminal GST; dsDNA, one strand shown. The essentials:
as §1

For experiment [18], the target named is CRX (Homo sapiens, UniProt O43186 1-299). To be noted: protein: recombinant; tags: N-terminal GST; dsDNA, one strand shown. The method, boiled down: as §1
Experiment [19] concerns the target ETV1 (Homo sapiens, UniProt P50549 1-477). Conditions: protein: recombinant; tags: N-terminal GST; dsDNA, one strand shown. The essentials: as §1

Chain of ELF1 (P32519 whole entry): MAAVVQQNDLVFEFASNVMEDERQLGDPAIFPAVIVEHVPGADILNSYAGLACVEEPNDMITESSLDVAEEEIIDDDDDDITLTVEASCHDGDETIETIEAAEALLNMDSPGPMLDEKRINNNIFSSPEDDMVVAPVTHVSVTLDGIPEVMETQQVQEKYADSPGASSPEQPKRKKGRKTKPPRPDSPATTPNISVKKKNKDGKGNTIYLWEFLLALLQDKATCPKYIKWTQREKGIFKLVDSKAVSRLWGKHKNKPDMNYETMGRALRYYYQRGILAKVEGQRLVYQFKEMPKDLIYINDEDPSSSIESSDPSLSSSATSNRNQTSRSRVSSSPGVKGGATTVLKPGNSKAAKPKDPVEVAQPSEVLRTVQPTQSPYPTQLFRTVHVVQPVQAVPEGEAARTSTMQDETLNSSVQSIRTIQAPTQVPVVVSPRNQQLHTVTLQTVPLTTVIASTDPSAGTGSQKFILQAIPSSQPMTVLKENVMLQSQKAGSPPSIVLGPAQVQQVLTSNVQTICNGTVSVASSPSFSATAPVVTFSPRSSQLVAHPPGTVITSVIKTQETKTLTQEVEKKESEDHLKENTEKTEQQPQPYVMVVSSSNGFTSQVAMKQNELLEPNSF
Chain of CRX (O43186 whole entry): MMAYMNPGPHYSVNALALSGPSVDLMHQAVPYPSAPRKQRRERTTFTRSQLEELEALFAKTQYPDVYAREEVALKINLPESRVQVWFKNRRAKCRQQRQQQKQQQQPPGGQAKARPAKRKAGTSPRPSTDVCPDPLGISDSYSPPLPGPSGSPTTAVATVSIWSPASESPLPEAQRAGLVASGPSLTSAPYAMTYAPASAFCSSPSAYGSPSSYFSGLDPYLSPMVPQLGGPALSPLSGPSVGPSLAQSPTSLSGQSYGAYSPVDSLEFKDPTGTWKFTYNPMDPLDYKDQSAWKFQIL
Chain of HSF1 (Q00613 whole entry): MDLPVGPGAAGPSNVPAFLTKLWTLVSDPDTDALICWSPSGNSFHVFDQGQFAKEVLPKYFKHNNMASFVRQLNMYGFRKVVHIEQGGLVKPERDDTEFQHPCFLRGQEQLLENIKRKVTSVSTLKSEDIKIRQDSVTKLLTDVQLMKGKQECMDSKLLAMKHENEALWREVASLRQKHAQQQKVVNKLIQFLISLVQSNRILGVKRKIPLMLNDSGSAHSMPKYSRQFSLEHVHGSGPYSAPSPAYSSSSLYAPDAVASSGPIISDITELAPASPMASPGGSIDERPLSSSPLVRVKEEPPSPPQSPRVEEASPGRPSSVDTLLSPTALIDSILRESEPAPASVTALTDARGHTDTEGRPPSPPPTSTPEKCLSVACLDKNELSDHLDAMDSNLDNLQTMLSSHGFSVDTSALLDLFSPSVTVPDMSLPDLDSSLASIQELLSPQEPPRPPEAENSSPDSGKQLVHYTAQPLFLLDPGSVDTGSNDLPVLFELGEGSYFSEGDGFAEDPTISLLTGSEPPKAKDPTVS
Chain of ETV1 (P50549 whole entry): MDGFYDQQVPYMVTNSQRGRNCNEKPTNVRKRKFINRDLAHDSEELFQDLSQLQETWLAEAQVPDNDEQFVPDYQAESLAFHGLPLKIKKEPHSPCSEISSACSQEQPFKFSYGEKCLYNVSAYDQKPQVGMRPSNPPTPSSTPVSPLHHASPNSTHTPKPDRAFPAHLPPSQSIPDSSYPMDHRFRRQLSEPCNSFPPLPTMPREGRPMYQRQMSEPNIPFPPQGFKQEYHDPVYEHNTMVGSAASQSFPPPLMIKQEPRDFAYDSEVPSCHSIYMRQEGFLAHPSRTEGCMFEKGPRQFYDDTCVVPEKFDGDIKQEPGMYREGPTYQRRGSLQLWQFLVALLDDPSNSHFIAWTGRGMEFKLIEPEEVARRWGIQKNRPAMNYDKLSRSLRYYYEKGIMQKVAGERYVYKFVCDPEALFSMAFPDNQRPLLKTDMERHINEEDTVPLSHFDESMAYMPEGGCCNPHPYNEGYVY
Chain of ELF4 (Q99607 whole entry): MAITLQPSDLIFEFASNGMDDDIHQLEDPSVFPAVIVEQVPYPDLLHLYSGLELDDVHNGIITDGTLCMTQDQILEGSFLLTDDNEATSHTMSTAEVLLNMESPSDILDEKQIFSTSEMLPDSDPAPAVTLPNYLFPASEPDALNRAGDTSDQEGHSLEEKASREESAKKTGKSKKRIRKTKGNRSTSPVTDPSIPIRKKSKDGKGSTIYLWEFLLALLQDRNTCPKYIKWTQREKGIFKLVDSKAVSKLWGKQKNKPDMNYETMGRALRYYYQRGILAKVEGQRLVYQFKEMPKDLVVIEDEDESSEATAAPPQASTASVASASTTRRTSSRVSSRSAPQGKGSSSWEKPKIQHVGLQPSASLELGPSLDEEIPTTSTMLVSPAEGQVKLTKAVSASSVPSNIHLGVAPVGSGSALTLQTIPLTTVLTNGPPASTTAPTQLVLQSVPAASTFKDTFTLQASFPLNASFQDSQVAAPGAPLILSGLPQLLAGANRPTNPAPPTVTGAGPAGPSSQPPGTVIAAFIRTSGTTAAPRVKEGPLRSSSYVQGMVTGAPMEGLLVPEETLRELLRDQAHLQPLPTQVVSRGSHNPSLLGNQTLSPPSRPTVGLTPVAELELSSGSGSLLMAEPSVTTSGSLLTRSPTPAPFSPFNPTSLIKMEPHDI
Chain of SPIB (Q01892 whole entry): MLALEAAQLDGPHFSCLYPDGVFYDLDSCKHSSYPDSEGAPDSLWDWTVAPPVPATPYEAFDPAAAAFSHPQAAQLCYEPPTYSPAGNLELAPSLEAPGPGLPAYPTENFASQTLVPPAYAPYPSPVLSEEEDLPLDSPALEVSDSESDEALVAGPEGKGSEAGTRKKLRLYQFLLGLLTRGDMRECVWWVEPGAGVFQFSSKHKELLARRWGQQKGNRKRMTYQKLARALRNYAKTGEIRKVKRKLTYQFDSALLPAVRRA
Chain of ETV5 (P41161 whole entry): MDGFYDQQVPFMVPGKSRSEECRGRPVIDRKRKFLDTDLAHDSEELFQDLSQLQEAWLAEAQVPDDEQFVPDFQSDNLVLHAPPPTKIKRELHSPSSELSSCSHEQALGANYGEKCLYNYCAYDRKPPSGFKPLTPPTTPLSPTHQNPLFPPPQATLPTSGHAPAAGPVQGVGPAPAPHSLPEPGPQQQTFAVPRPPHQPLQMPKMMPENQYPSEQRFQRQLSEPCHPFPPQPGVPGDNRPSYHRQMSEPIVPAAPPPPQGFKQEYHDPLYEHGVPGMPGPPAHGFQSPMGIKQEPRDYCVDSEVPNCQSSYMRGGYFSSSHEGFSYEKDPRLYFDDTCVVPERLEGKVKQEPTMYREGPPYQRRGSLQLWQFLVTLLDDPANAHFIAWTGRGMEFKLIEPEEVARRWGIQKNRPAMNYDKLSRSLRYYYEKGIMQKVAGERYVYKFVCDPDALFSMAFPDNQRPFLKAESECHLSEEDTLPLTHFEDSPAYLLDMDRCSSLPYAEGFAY

As for ACACTA, the binding signal in experiment [1] is 1.11 fold enrichment (6-mer frequency, TF over GST control); in experiment [2] it was 1.17 fold enrichment (6-mer frequency, TF over GST control); in [3], 1.13 fold enrichment (6-mer frequency, TF over GST control); in experiment [4] it was 1.12 fold enrichment (6-mer frequency, TF over GST control); in experiment [5] it was 1.19 fold enrichment (6-mer frequency, TF over GST control); in experiment [6], 1.15 fold enrichment (6-mer frequency, TF over GST control). The binding signal in [7] was 1.11 fold enrichment (6-mer frequency, TF over GST control); in experiment [8] it was 1.09 fold enrichment (6-mer frequency, TF over GST control); in [9], 1.1 fold enrichment (6-mer frequency, TF over GST control); in experiment [10] it was 1.14 fold enrichment (6-mer frequency, TF over GST control); in experiment [11], 1.14 fold enrichment (6-mer frequency, TF over GST control); in experiment [12], 1.12 fold enrichment (6-mer frequency, TF over GST control). Besides, the binding signal in experiment [13] is 1.14 fold enrichment (6-mer frequency, TF over GST control); in [14] it was 1.13 fold enrichment (6-mer frequency, TF over GST control); in experiment [15] it was 1.16 fold enrichment (6-mer frequency, TF over GST control); in experiment [16], 1.1 fold enrichment (6-mer frequency, TF over GST control); in experiment [17] it was 1.19 fold enrichment (6-mer frequency, TF over GST control); in experiment [18] it was 1.11 fold enrichment (6-mer frequency, TF over GST control). Besides, the binding signal in [19] was 1.03 fold enrichment (6-mer frequency, TF over GST control).
